Results as given in PubChem BioAssay (EPA / NIEHS).
Results filed as inconclusive are left out. Active and inactive are the calls of the source. How the source made its calls: active means hit-call score of the fitted dose curve at least 0.9, where 1 is the maximum; inconclusive means response in the unintended direction; inactive means score below 0.9.

Assay: Tanguay_ZF_120hpf_PFIN_legacy: (Legacy) Oregon State University Tanguay Lab 120 Hour Post-fertilization zebrafish Assay for Pectoral Fin Malformation (AID 2283648);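 further: each larva judged yes or no for fin defect by brightfield with dead larvae skipped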
Description: Tanguay_ZF_120hpf_legacy is a whole embryo, multiplexed endpoint assay using zebrafish larvae exposed for 120 hours post fertilization on a 96-well plate.Tanguay_ZF_120hpf_PFIN_legacy is one of one assay component(s) measured or calculated from the Tanguay_ZF_120hpf_legacy assay. It is designed to make measurements of zebrafish development as detected with brightfield microscopy of developing zebrafish embryos.Data from the assay component Tanguay_ZF_120hpf_PFIN_legacy was analyzed into 1 assay endpoints. This assay endpoint, Tanguay_ZF_120hpf_PFIN_legacy, was analyzed in the positive analysis fitting direction relative to DMSO as the negative control and baseline of activity. Using a type of morphology reporter, gain-of-signal activity can be used to understand changes in developmentals as they relate to the whole embryo. To generalize the intended target to other relatable targets, this assay endpoint is annotated to the zebrafish development intended target family, where the subfamily is pectoral fin morphogenesis.
Zebrafish husbandry: Tropical 5D wild-type adult zebrafish were housed in at an approximate density of 1000 per 100 gallon tank at the Sinnhuber Aquatic Research Laboratory, Oregon State University, Corvallis, OR. Each tank was kept at standard laboratory conditions of 28C on a 14-h light/10-h dark photoperiod in fish water consisting of reverse osmosis water supplemented with a commercially available salt (Instant Ocean). Spawning funnels were placed into the tanks the night prior, and embryos were collected and staged. To increase bioavailability, the chorion was enzymatically removed using pronase (63.6mg/ml, >/= 3.5U/mg, Sigma-Aldrich: P5147) at 4 hours post fertilization (hpf) using a custom automated dechorionator.Chemical exposures: Six hpf dechorionated embryos were placed 1 embryo per well in a 96-well plate prefilled with 90 ul of EM using automated embryo placement systems (AEPS). Ten microliters of each row of dilution plate 2 was added to 2 exposure plates. The final DMSO concentration used was 0.64% (vol/vol). Thirty-two embryos were also exposed to 5uM trimethyltin chloride (positive control). Plates were sealed to prevent evaporation and foil covered to reduce light exposure and kept in a 28C incubator. Embryos were statically exposed until 120 hpf. At 24 hpf, embryos were assessed for photomotor response using a custom photomotor response analysis tool (PRAT) and for developmental toxicity endpoints (MO24: mortality at 24 hpf, DP: developmental progression, SM: spontaneous movement, and NC: notochord distortion). At 120 hpf, locomotor activity was measured using Viewpoint Zebralab and assessed for 18 endpoints. Zebrafish acquisition and analysis program (ZAAP), a custom program designed to inventory, acquire, and manage zebrafish data, was used to collect developmental endpoints as either present or absent (i.e., binary responses were recorded). If mortality occurred for an embryo (at either 24 or 120 hpf), the non-mortality endpoints were not measured.

Q: With `CCSC(=O)N1CCCCCC1` as the molecule, how does the outcome read?
A: The outcome was “inactive”.

Q: Which outcome does the source give for `CCOP(=S)(OCC)Oc1nc(Cl)n(C(C)C)n1` here?
A: Its outcome is “inactive”.

Q: With `O=c1n(Cl)c(=O)n(Cl)c(=O)n1Cl` as the molecule, how does the outcome read?
A: Its outcome is “inactive”.

Q: For `CC(C)(C)C(=O)C(Oc1ccc(Cl)cc1)n1cncn1` (stereo not given), which outcome is on record?
A: Its outcome is “inactive”.

Q: For `CCCCC(O)(Cn1cncn1)c1ccc(Cl)cc1Cl` (stereo not given), which outcome is on record?
A: The outcome was “inactive”.

Q: For `COCC(C)N(C(=O)CCl)c1c(C)csc1C` (stereo not given), which AC50 is on record?
A: Its AC50 is 35.6 µM (active).

Q: Which outcome does the source give for `CN/C(=N\[N+](=O)[O-])NCc1cnc(Cl)s1` here?
A: The outcome was “inactive”.

Q: Which outcome does the source give for `CC(C)Nc1nc(Cl)nc(NC(C)C)n1` here?
A: The outcome was “inactive”.

Q: Which AC50 does the source give for `CCCCC(C#N)(Cn1cncn1)c1ccc(Cl)cc1` (stereo not given) here?
A: The AC50 was 24.1 µM (active).

Q: For `COc1ccc(-c2ccccc2)cc1NNC(=O)OC(C)C`, which outcome is on record?
A: Its outcome is “inactive”.

Q: Which outcome does the source give for `Cn1c(-c2ccccc2)cc(-c2ccccc2)[n+]1C` here?
A: The outcome was “inactive”.

Q: For `COc1cc(Cl)c(OC)cc1Cl`, which outcome is on record?
A: The outcome was “inactive”.

Q: For `Clc1nc(Cl)nc(Nc2ccccc2Cl)n1`, which outcome is on record?
A: The outcome was “inactive”.

Q: Which outcome does the source give for `CCOc1nc(F)cc2nc(S(=O)(=O)Nc3c(Cl)cccc3Cl)nn12` here?
A: The outcome was “inactive”.

Q: Which AC50 does the source give for `CC1(C)C(C=C(Cl)Cl)C1C(=O)OC(C#N)c1cccc(Oc2ccccc2)c1` (stereo not given) here?
A: The AC50 was 0.994 µM (active).

Q: With `CCOP(=O)(OCC)Oc1nc(Cl)c(Cl)cc1Cl` as the molecule, how does the outcome read?
A: The outcome was “inactive”.

Q: With `O=P(O)(O)CCCl` as the molecule, how does the outcome read?
A: The outcome was “inactive”.

Q: With `CS(=O)(=O)c1ccc(C(=O)C2C(=O)CCCC2=O)c([N+](=O)[O-])c1` as the molecule, how does the outcome read?
A: Its outcome is “inactive”.

Q: Which outcome does the source give for `COC(=O)NS(=O)(=O)c1ccc(N)cc1` here?
A: Its outcome is “inactive”.

Q: For `COc1cc(OC)nc(NC(=O)NS(=O)(=O)c2ncccc2OCC(F)(F)F)n1`, which outcome is on record?
A: Its outcome is “inactive”.

Q: For `O=C1C2CC=CCC2C(=O)N1SC(Cl)(Cl)Cl` (stereo not given), which outcome is on record?
A: The outcome was “inactive”.

Q: Which outcome does the source give for `CCNP(=S)(OC)O/C(C)=C/C(=O)OC(C)C` (stereo not given) here?
A: The outcome was “inactive”.

Q: For `CC1(C)C(C(=O)OC(C#N)c2cccc(Oc3ccccc3)c2)C1(C)C` (stereo not given), which outcome is on record?
A: Its outcome is “inactive”.

Q: Which outcome does the source give for `N#Cc1c[nH]cc1-c1cccc2c1OC(F)(F)O2` here?
A: The outcome was “inactive”.

Q: For `C=C(C)CN(CC)c1c([N+](=O)[O-])cc(C(F)(F)F)cc1[N+](=O)[O-]`, which outcome is on record?
A: The outcome was “inactive”.

Q: Which outcome does the source give for `Clc1cccc(C(Cl)(Cl)Cl)n1` here?
A: The outcome was “inactive”.

Q: Which outcome does the source give for `CCCN(CC)CC1COC2(CCC(C(C)(C)C)CC2)O1` (stereo not given) here?
A: The outcome was “inactive”.

Q: Which outcome does the source give for `CC(C)N1C(=O)N(c2ccccc2)CSC1=NC(C)(C)C` here?
A: Its outcome is “inactive”.

Q: For `Cc1cnc(C2=NC(C)(C(C)C)C(=O)N2)c(C(=O)O)c1` (stereo not given), which outcome is on record?
A: Its outcome is “inactive”.

Q: Which outcome does the source give for `CO/N=C(/C1=NOCCO1)c1ccccc1Oc1ncnc(Oc2ccccc2Cl)c1F` here?
A: Its outcome is “inactive”.

Q: For `Nc1cnn(-c2ccccc2)c(=O)c1Cl`, which outcome is on record?
A: The outcome was “inactive”.

Q: Which outcome does the source give for `Nc1c(Cl)c(Cl)nc(C(=O)O)c1Cl` here?
A: Its outcome is “inactive”.

Q: For `COP(=O)(OC)O/C(C)=C/C(=O)N(C)C`, which outcome is on record?
A: The outcome was “inactive”.

Q: Which outcome does the source give for `CNC(=O)N(C)c1nnc(C(C)(C)C)s1` here?
A: The outcome was “inactive”.

Q: With `O=C(O)c1c(Cl)ccc2cc(Cl)cnc12` as the molecule, how does the outcome read?
A: The outcome was “inactive”.

Q: Which outcome does the source give for `Cc1nc(N(C)C)nc(OC(=O)N(C)C)c1C` here?
A: Its outcome is “inactive”.

Q: Which outcome does the source give for `CC(C)N1C(=O)c2ccccc2NS1(=O)=O` here?
A: Its outcome is “inactive”.

Q: With `CC(C)C1(C)N=C(c2ncccc2C(=O)O)NC1=O` (stereo not given) as the molecule, how does the outcome read?
A: The outcome was “inactive”.

Q: Which outcome does the source give for `OC(c1ccc(Cl)cc1)(c1ccc(Cl)cc1)C(Cl)(Cl)Cl` here?
A: The outcome was “inactive”.

Q: Which outcome does the source give for `CCC(C)n1c(=O)[nH]c(C)c(Br)c1=O` (stereo not given) here?
A: The outcome was “inactive”.
